We go through 56 compounds from PMC4336329 (PLoS ONE, 2015).

Hit rate of the full screen: of about 310,000 compounds, about 14,000 (4.5%) showed an effect of 50% or more. Effects have a minus sign here. For the sample, strong results were picked, then their nearest neighbours and some compounds at random. Where a SMILES comes first, the peptide text is derived from it. [ ]: non-standard residue; d: D form. The star is where a group is joined. ξ: configuration not given here. Cbz = O=C(OCc1ccccc1)*; ξV = CC(C)C(N)C(=O)O
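Further: peak tail current of the secondary pulse compared with the same well before compound.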

This assay deals with human ether-à-go-go-related gene (hERG) potassium channel (human, UniProt Q12809). The assay is described as follows: primary screen, population patch clamp on CHO cells stably expressing hERG; higher = less effect of the substance.
Chain of human ether-à-go-go-related gene (hERG) potassium channel (Q12809 whole entry, looked up): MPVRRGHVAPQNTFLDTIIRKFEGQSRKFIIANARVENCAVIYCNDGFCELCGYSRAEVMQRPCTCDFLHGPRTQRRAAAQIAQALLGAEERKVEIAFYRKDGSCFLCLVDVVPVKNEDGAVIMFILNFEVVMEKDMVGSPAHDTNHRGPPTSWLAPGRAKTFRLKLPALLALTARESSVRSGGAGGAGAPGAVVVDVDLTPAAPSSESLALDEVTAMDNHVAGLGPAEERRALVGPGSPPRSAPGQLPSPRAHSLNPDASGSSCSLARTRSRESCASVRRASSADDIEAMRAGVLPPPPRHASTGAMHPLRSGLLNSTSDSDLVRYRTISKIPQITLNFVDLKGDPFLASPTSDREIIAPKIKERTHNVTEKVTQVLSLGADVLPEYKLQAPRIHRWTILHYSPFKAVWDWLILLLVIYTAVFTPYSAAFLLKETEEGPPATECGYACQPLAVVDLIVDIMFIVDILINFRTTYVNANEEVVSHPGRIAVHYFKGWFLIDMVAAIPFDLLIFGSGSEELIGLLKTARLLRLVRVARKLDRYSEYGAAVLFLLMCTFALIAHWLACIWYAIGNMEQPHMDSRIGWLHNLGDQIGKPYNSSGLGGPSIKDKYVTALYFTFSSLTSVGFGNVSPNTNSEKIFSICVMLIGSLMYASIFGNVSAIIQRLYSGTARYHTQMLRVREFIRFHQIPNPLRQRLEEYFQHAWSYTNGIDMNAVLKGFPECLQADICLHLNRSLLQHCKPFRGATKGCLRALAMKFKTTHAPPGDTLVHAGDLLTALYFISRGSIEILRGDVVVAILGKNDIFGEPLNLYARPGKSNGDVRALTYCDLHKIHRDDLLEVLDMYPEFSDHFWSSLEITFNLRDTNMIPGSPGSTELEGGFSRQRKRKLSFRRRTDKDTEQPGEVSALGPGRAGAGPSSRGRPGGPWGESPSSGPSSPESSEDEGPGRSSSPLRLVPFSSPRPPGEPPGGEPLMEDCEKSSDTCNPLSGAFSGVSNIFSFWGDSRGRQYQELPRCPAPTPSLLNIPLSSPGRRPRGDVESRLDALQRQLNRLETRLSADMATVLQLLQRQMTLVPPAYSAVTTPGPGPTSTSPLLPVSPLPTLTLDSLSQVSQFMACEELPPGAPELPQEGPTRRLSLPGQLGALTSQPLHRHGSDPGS
Regarding `Cc1cc(C)n(-c2ccc(NC(=O)C3CCCCN3C(=O)c3sccc3C)cc2)n1` (centres unmarked), the “hERG current change (%, negative = inhibition) at 10uM” value is given as 14.5%.

With `COCc1c(C(=O)N2CCN(S(=O)(=O)c3ccccc3Cl)CC2)oc2ccccc12`, the “hERG current change (%, negative = inhibition) at 10uM” value was found to be -13.9%. Consider `Br.CC(=O)c1ccc(N2Cc3ccccc3C3(CCOCC3)C2=N)cc1`, for which the “hERG current change (%, negative = inhibition) at 10uM” value was -57.5%. As for `Cn1c(SCC(=O)N/N=C/C=C\c2ccco2)nc2ccccc21`, the “hERG current change (%, negative = inhibition) at 10uM” value is given as -50.6%.

Regarding `Cc1ccc(S(=O)(=O)N(C)c2ccc(C(=O)NCC3(N(C)C)CCCCC3)cc2)cc1`, the “hERG current change (%, negative = inhibition) at 10uM” value is on record as -65.4%. Consider `COC(=O)[C@H](C)NC(=O)Nc1cc(OC)ccc1OC`, for which the “hERG current change (%, negative = inhibition) at 10uM” value is reported as -8.76%. With `COCCn1c(SCc2nc3ccccc3c(=O)[nH]2)nnc1-c1ccncc1` the figure was -4.64%; with `N#Cc1ccc(C(=O)N2CCN(S(=O)(=O)c3ccc(Cl)s3)CC2)cc1`, -49.9%. With `Cc1ccc(CCNC(=O)C2CCCN(C(=O)N(C)C)C2)cc1` (centres unmarked) the figure was 8.01%; with `COC(=O)C1=C(c2c(C)noc2C)C[C@@H]2CC[C@H]1N2C(=O)NCCNC(C)=O`, 22.2%. With `Cc1cc(C)n(C(=O)Cn2nc(C)c(Br)c2C)n1`, the “hERG current change (%, negative = inhibition) at 10uM” value is 14%.

For the compound `Br.CC(C)(C)C(=O)Cn1c(NCCCO)nc2ccccc21`, the “hERG current change (%, negative = inhibition) at 10uM” value is reported as -7.81%.

Consider `CC(C)(C)C(=O)NC(=S)Nc1cc(C(=O)O)ccc1Cl`, for which the “hERG current change (%, negative = inhibition) at 10uM” value is reported as 4.5%. In the case of `Cc1ccc(C(=O)NCCN2CCNC2=O)cc1`, the “hERG current change (%, negative = inhibition) at 10uM” value was 12.9%. To `COC(=O)CNC(=O)C(NC(=O)OCc1ccccc1)C(C)C` (centres unmarked) (Cbz-[ξV]-Gly-OMe) belongs 16.1%; to `O=C(c1ccc(Cl)c(Cl)c1)c1cc(-c2ccccn2)c(N2CCOCC2)s1`, -29.1%; to `Cc1oc(-c2cccc(Cl)c2)nc1CN1CCCC(C(=O)NC(C)c2ccc3c(c2)OCCO3)C1` (centres unmarked), -57.5%.

Turning to `COc1ccc(CCN(C)C2CC(=O)N(c3ccccc3)C2=O)cc1OC` (centres unmarked), the “hERG current change (%, negative = inhibition) at 10uM” value amounted to -5.77%. To `COc1cccc(C2c3[nH]c4ccccc4c3CCN2Cc2cnc(C)s2)c1OC` (centres unmarked) belongs 2.51%; to `Cc1cc(Cl)ccc1OC(C)C(=O)Nc1ccc([N+](=O)[O-])cn1` (centres unmarked), -75.9%; to `Cc1cc(=O)[nH]c2nnc(-c3ccc(Br)cc3)n12`, 5.99%.

Take `Cc1c(N=Cc2c(O)n(CCc3ccccc3)c(=O)[nH]c2=O)c(=O)n(-c2ccccc2)n1C`: the “hERG current change (%, negative = inhibition) at 10uM” value was -39.3%.

On to `CCOc1ccccc1N1CCN(C(=O)c2cc3c(C)cc(C)cc3[nH]2)CC1`, for which the “hERG current change (%, negative = inhibition) at 10uM” value turned out to be -4.74%. With `CCCn1cc(SCC(=O)NCC2CCCO2)c2ccccc21` (centres unmarked) the figure was 4.17%; with `COc1ccccc1N1CCN(CC(O)COc2cccc3ccccc23)CC1.Cl` (centres unmarked), -68.3%; with `CCc1sc(-c2c(C#N)c(N)nc3c2CCCCCC3)cc1[N+](=O)[O-]`, 14%. As to `Cl.c1ccc(COC(CN2CCCCCC2)CN2CCCCCC2)cc1`, the “hERG current change (%, negative = inhibition) at 10uM” value was -63.6%. With `Cc1ccc2c(cnn2C(=O)CCC(=O)NC2CCCC2)c1` the figure was -10.3%. For the compound `CCOC(=O)N1CCN(C(=O)C2CC(=O)N(c3ccc(OC)cc3)C2c2ccc(OC)cc2)CC1` (centres unmarked), the “hERG current change (%, negative = inhibition) at 10uM” value is on record as -13.2%. To `CCOC(=O)c1cnc2ccc(OCC)cc2c1N(C)Cc1ccccc1` belongs -11.9%. To `Cc1ccc(S(=O)(=O)N(C)C)cc1NC(=O)COC(=O)c1c(-c2ccccc2)noc1C` belongs -24.8%; to `CC1CN(CCCSc2ccc(Cl)cc2)CC(C)O1.O=C(O)C(=O)O` (centres unmarked), -47.9%; to `O=C(COc1ccccc1)Nc1ccc2c(c1)C(=O)N(CC1CCCO1)C2=O` (centres unmarked), 6.03%. To `CCN(CC)Cc1c(O)ccc2c([N+](=O)[O-])c(C)n(-c3ccc(OC)cc3)c12` belongs -24.9%; to `CCCCN(CCCC)C(=O)CCS(=O)(=O)c1ccc2c(c1)n(C)c(=O)c(=O)n2C`, -69.2%; to `Cc1ccc(Nc2cc(C)c3ccc(O)cc3n2)cc1C.Cl`, -58.5%. Turning to `COC(=O)c1scc(C)c1NC(=O)CC1NCCNC1=O` (centres unmarked), the “hERG current change (%, negative = inhibition) at 10uM” value worked out at 11.9%. With `O=C(NCC(c1ccco1)N1CCc2ccccc2C1)C(=O)Nc1ccccc1F` (centres unmarked) the figure was 8.09%; with `CCN(CC)P(=O)(Nc1ccc([N+](=O)[O-])cc1)c1c(C)nn(CCC#N)c1NC(=O)c1ccc(Cl)cc1` (centres unmarked), -56.9%.

In the case of `CCc1cccc(C)c1NC(=S)NCC(c1cccnc1)N(C)C` (centres unmarked), the “hERG current change (%, negative = inhibition) at 10uM” value is reported as 5.1%.

`Cc1sc2nc(C)n(/N=C/c3ccccc3O)c(=O)c2c1C`: the “hERG current change (%, negative = inhibition) at 10uM” value is -7.37%. To `COc1ccc(C(CCN2CCCC(C)C2)c2c(OC)cc(OC)c3c(C)cc(=O)oc23)cc1` (centres unmarked) belongs -74.3%; to `COc1cc(C(=O)NCC2CCCO2)cc(OC)c1OC` (centres unmarked), 16.8%; to `CC1CN(c2ccc([N+](=O)[O-])nc2)CC(C)O1` (centres unmarked), -21.6%. With `O=C(c1ccc2c3n(nc2c1)-c1ccccc1CO3)N1CCOCC1` the figure was -8.48%; with `Cc1ccc(-c2nnc(SCC(=O)N3CCCC3)o2)cc1C`, -0.309%; with `O=C(CN(C(=O)c1csnn1)c1cccc2c1CCCC2)NCc1ccccc1`, -5.19%. With `CCN(CC(=O)Nc1c(C(=O)OC)[nH]c2ccc(C)cc12)c1ccc2c(c1)OCO2` the figure was 2.19%. Regarding `CC(=O)Nc1ccc(S(=O)(=O)N2CCN(c3ccccn3)CC2)cc1`, the “hERG current change (%, negative = inhibition) at 10uM” value is -3.36%. As for `COc1ccc(-c2nnc(SCc3nc4ccccc4s3)n2C(C)C)cc1`, the “hERG current change (%, negative = inhibition) at 10uM” value is -67.7%. To `COc1ccc(CCN=C2SCC(=O)N2C)cc1OC` belongs -4.8%; to `Cn1c(=O)cc(SCC(=O)NCCCN2CCOCC2)c2ccccc21`, -2.51%; to `N/C(=N\OC(=O)c1ccc(OCC(F)(F)F)nc1)c1ccc(Cl)cc1`, 19.5%. For `CCOc1ccc(C(=O)N[C@H](C(=O)Nc2ccccc2OC)C(C)C)cc1`, the “hERG current change (%, negative = inhibition) at 10uM” value was -28.7%.

As to `CS(=O)(=O)Nc1ccc(C2=NN(S(C)(=O)=O)C(c3ccc4nccnc4c3)C2)cc1` (centres unmarked), the “hERG current change (%, negative = inhibition) at 10uM” value is on record as -32.8%. For the compound `C=CCSc1nc2ccsc2c(=O)n1-c1cccnc1`, the “hERG current change (%, negative = inhibition) at 10uM” value is on record as -8.97%.
